Assay outcomes as filed in PubChem BioAssay.
Hits are enriched below; roughly 9% of the tested compounds scored in any of these assays.
HTT aggregate: inhibitors of mutant huntingtin aggregate formation in PC12 cells; Potency, µM (series often up to 46.1 µM), hits mostly inhibitors; AID 1688; 220,000 tested, 1.1% active; PC12 HttQ103-GFP aggregates, Acumen cytometry, 40 h; further: nearly all actives have a fitted effect of over 60% in size
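PC12/HTTQ103-GFP, ecdysone-inducible; teb 100 nM; cpd qHTS titration; GFP aggregates read on laser cytometer, Ex 488/Em 500-530 nm.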
HPGD block: blocks human HPGD enzyme activity. P15428. Potency, µM, hits mostly inhibitors. purified HPGD, NADH fluorescence kinetic, PGE2 substrate. 150,000 tested, 4.3% active; active means well fitted inhibition curve with a large enough effect, not every such curve was filed as active; inconclusive means small, poorly fitted or top-dose-only effect, or another doubt; inactive means no such curve, though single readings can be large or run the other way
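20 nM HPGD preincubated 15 min at room temperature with compound in 50 mM Tris-HCl pH 8, 0.01% Tween 20. Started with 1 mM NAD+ and 30 uM prostaglandin E2; NADH fluorescence (360/450 nm) read 5 times over 30-s intervals, last minus first.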
LMNA splice mod: changes lamin A minigene splicing in HeLa cells. Potency, µM (doses to about 46.1 µM), hits mostly inhibitors. 200,000 tested, 0.01% active. HeLa LMNA splicing GFP/RFP minigene ratio, 48 h; active means well fitted inhibition curve with a large enough effect in the signal ratio, with a control signal flat, not every such curve was filed as active; inconclusive means small, poorly fitted or top-dose-only effect, or effect the other way, or a change in a side signal; the % refers to the signal ratio
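S3 HeLa stable clones carrying a lamin A-EGFP splicing minigene plus DsRed2 were seeded at 600 cells/well in Opti-MEM with 2% FBS, pin-dosed and incubated 48 h at 37°C. Acumen cytometry (488 nm) gave the GFP/RFP total-intensity ratio.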
HTT ATP protect: cytoprotection in Huntington HTT-Q103 PC12 cell model; PC12 HTT-Q103 induced, cytoprotection, ATP luminescence, 40 h; Potency, µM (doses to about 56.4 µM), most hits filed as activators; 230,000 tested, 0.14% active; further: nearly all actives have a fitted effect of over 45% in size
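Huntington model: PC12 line, ecdysone-inducible HTTQ103 exon1–GFP, tebufenozide 100 nM. Test articles in a dose series. Endpoint luminescence from cellular ATP.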
Luc counter: counter-screen: inhibitors of Kinase-Glo firefly luciferase | Q27757 | Kinase-Glo luciferase, ATP luminescence, 8 min | Potency, µM (highest dose often 38.3 µM), usual class: inhibitors | 200,000 tested, 0.28% active | AID 1379; further: nearly all actives have a fitted effect of over 60% in size
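Recombinant Kinase-Glo luciferase, 10 uM ATP (linear range), luciferin; imidazole pH 7.2 / KCl / MgCl2 / Tween / BSA buffer; 8 min RT; luminescence.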
ALDH1A1 block: inhibitors of human aldehyde dehydrogenase 1A1; Purified ALDH1A1, NADH fluorescence, propionaldehyde substrate; Potency, µM (series often up to 75.3 µM), most hits filed as inhibitors; 220,000 tested, 7.3% active; active means well fitted inhibition curve with a large enough effect, not every such curve was filed as active; inconclusive means small, poorly fitted or top-dose-only effect, or another doubt; inactive means no such curve, though single readings can be large or run the other way
Target sequence (P00352 whole entry, looked up): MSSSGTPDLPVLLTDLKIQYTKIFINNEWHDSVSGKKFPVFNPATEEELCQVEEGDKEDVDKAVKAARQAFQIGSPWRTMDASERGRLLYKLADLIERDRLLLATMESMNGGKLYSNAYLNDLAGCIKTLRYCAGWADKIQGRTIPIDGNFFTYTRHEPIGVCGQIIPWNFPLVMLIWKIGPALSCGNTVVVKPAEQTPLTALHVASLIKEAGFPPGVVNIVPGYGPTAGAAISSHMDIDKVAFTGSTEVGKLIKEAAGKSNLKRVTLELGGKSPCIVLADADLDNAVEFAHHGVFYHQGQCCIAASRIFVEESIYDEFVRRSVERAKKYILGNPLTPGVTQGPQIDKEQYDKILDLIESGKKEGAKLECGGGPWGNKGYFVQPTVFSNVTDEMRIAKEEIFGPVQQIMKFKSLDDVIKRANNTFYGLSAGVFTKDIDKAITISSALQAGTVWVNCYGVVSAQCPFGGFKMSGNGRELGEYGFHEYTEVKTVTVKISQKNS
Hits are given with their value; [ ] = another dose, or the depositor's remark. Unless noted, the call rests on the fitted dose curve; in most records, active means well fitted curve in the direction sought with a large enough effect; inconclusive means small, poorly fitted or top-dose-only effect, or another doubt; inactive means no such curve, though single readings can be large; an effect the other way counts as inactive or inconclusive.

For CCOC(=O)c1ccc(NC(=S)NCCCN2CCCC2=O)cc1 the results were HTT aggregate inactive[9.22 µM], HTT ATP protect inactive[10 µM], Luc counter inactive and ALDH1A1 block 0.0316µM.
`Cc1ccsc1/C=N/n1c(COc2ccccc2)n[nH]c1=S` gave HTT aggregate inactive, HPGD block 14µM, LMNA splice mod inconclusive, HTT ATP protect inactive[10 µM], Luc counter inactive and ALDH1A1 block 20µM.
For Cc1ccccc1S(=O)(=O)NCc1cccnc1 the results were HTT aggregate inactive, HPGD block inactive, LMNA splice mod inactive, Luc counter inactive and ALDH1A1 block inactive.
CCOC(=O)C1(CC2CCCCO2)CCN(C(=O)Nc2ccc(SC)cc2)CC1 (configuration not stated) was read as HTT aggregate inactive, HTT ATP protect inactive, Luc counter inactive and ALDH1A1 block inconclusive.
O=C(c1cccnc1)N1CCN(c2ccc([N+](=O)[O-])cc2Cl)CC1 was read as HTT aggregate inactive, HPGD block inactive, LMNA splice mod inactive, HTT ATP protect inactive[1.9 µM], Luc counter inactive and ALDH1A1 block inconclusive.
Screening CC(C)NC(=O)CCNC(=O)c1ccc(F)cc1 returned HTT aggregate inactive, HPGD block inactive, LMNA splice mod inactive, HTT ATP protect inactive, Luc counter inactive and ALDH1A1 block 2.82µM.
For CCOC(=O)C1CCN(S(=O)(=O)c2cc(Cl)c(C)cc2OC)CC1 the results were HTT aggregate inactive, HPGD block inactive, LMNA splice mod inactive, HTT ATP protect inactive[10 µM], Luc counter inactive and ALDH1A1 block inactive.
For O=C1c2ccccc2C(=O)C1Cc1cccc2ccccc12 the results were HTT aggregate inactive, HPGD block 14µM, LMNA splice mod inactive, HTT ATP protect inactive[10 µM], Luc counter inactive and ALDH1A1 block inconclusive.
Screening O=C(NCc1ccco1)C(c1ccccc1)N(C(=O)Cc1cccs1)c1ccccc1F (configuration not stated) returned HTT aggregate inconclusive, HPGD block inactive, LMNA splice mod inactive, HTT ATP protect inactive, Luc counter inactive and ALDH1A1 block inactive.
`CN(C)c1ccc(C2N(C(=O)N3CCOCC3)CCN2S(=O)(=O)c2ccccc2)cc1` (configuration not stated) gave HTT aggregate inactive, HPGD block inactive, LMNA splice mod inactive, HTT ATP protect inactive, Luc counter inactive and ALDH1A1 block 1µM.
COc1ccc(C(=O)CC(c2ccccc2)C2CCCCC2=O)cc1 (configuration not stated) was read as HTT aggregate inactive, HPGD block inactive, LMNA splice mod inactive, HTT ATP protect inactive, Luc counter inactive and ALDH1A1 block 0.501µM.
Screening NC(=O)c1sc2nc(-c3ccccc3)c3c(c2c1N)CCCC3 returned HTT aggregate 6.31µM, HTT ATP protect inactive, Luc counter inactive and ALDH1A1 block inconclusive.
`Clc1ccc(OCCSCc2nc3ccccc3[nH]2)cc1` gave HTT aggregate 7.1µM, HPGD block inconclusive, LMNA splice mod inconclusive, HTT ATP protect inactive[10 µM], Luc counter inactive and ALDH1A1 block inconclusive.
`O=C1CCCC/C1=C\Nc1ccc(O)cc1` gave HTT aggregate inactive, HPGD block inactive, LMNA splice mod inactive, HTT ATP protect inconclusive, Luc counter inactive and ALDH1A1 block 14.1µM.
`C#CCn1ccc(O)c(Cc2c(F)cccc2Cl)c1=O` gave HTT aggregate inactive, LMNA splice mod inconclusive, HTT ATP protect inconclusive, Luc counter inactive and ALDH1A1 block inactive.
`COc1ccc(C(=O)N2CCc3ccccc32)cc1` gave HTT aggregate inactive, HPGD block inactive, LMNA splice mod inactive, HTT ATP protect inactive[10 µM], Luc counter inactive and ALDH1A1 block inactive.
Screening COc1cccc(N/C(N)=N/c2nc(C(F)(F)F)cc(=O)[nH]2)c1 returned HTT aggregate inactive, HPGD block inactive, LMNA splice mod inactive, HTT ATP protect inactive[10 µM], Luc counter inactive and ALDH1A1 block inactive.
For O=C(CSc1ccc(C(F)(F)F)cc1[N+](=O)[O-])Nc1ccc2ccccc2c1 the results were HTT aggregate inconclusive, HPGD block inactive, LMNA splice mod inactive, Luc counter inactive and ALDH1A1 block 5.6µM.
O=C(/C=C/NCC(=O)c1ccccc1)c1ccc(Br)cc1 was read as HTT aggregate inactive, HPGD block inactive, LMNA splice mod inactive, HTT ATP protect inactive[10 µM], Luc counter inactive and ALDH1A1 block 7.9µM.
For CC(C)[C@H](Nc1ccc(S(=O)(=O)N2CCOCC2)cc1[N+](=O)[O-])C(=O)OCC(N)=O the results were HTT aggregate inactive, HPGD block inactive, LMNA splice mod inactive, HTT ATP protect inactive[10 µM], Luc counter inactive and ALDH1A1 block 18µM.
`CCCCNC(=S)N(C)/N=C/c1ccccc1C(=O)O` gave HTT aggregate inactive, HPGD block inactive, LMNA splice mod inactive, HTT ATP protect inactive, Luc counter inactive and ALDH1A1 block inactive.
For COc1ccc(S(=O)(=O)CCC(=O)O)cc1 the results were HTT aggregate 2.2µM, HPGD block inactive, LMNA splice mod inactive, HTT ATP protect inactive, Luc counter inactive and ALDH1A1 block inactive.
`COc1ccc(N2C(=O)CC(N3CCN(c4ccccc4F)CC3)C2=O)cc1` (configuration not stated) gave HTT aggregate inactive, HPGD block inactive, LMNA splice mod inactive, HTT ATP protect inactive, Luc counter inactive and ALDH1A1 block inconclusive.
CCOc1cc(CNc2ccc(Br)cc2)cc(Br)c1OCC(=O)NC(C)(C)C was read as HTT aggregate inconclusive, HPGD block inactive, LMNA splice mod inactive, HTT ATP protect inactive, Luc counter inactive and ALDH1A1 block inactive.
O=C(O)C1OC(Oc2cc3oc(-c4ccccc4)cc(=O)c3c(O)c2O)C(O)C(O)C1O (configuration not stated) was read as HTT aggregate inactive, HPGD block 4.47µM, LMNA splice mod inconclusive, Luc counter inactive and ALDH1A1 block inconclusive.
Cc1cc(C)c(S(C)(=O)=O)c(Oc2ccccc2C)n1 was read as HTT aggregate inactive, HPGD block 28µM, LMNA splice mod inactive, HTT ATP protect inactive, Luc counter inactive and ALDH1A1 block inactive.
`O=C(N/N=C/c1cn(-c2ccccc2)nc1-c1cc2ccccc2o1)c1cccnc1` gave HTT aggregate inactive, HPGD block inconclusive, LMNA splice mod inconclusive, HTT ATP protect inactive[10 µM], Luc counter inactive and ALDH1A1 block inconclusive.
Screening CCn1cc(C(=O)NCCc2ccccc2)c(=O)c2cc(S(=O)(=O)N3CCCC3)ccc21 returned HTT aggregate inactive, HTT ATP protect inactive, Luc counter inactive and ALDH1A1 block 32µM.
Screening C=C1CCC2[C@](C)(CO)C(O)CC[C@]2(C)C1C/C=C1/C(=O)OCC1O (some centres not stated) returned HTT aggregate inactive, HPGD block inactive, LMNA splice mod inconclusive, HTT ATP protect inconclusive, Luc counter inactive and ALDH1A1 block inactive.
O=C(Nc1ccc(NC(=O)c2cccs2)cc1)c1ccco1 was read as HTT aggregate inactive, HPGD block inactive, LMNA splice mod inactive, HTT ATP protect inactive, Luc counter inactive and ALDH1A1 block inactive.
